The campaign covered roughly 310,000 compounds. About 3,900 (1.3%) were called active.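 How the source made its calls: active means calcium-response B-score plate-corrected more than 3 library SD below zero, starting fluorescence within 5 deviations, no agonist response on first addition; inactive means the rest.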 The full list was thinned out, with actives kept by preference.
biological target: Mas-related G-protein coupled receptor member X1 (Homo sapiens) (UniProt Q96LB2); assay: blockade of BAM8-22-evoked MrgX1 calcium response – HEK293 cells, Fluo-4 calcium flux, primary screen (AID 588676); details: Fluo-4, BAM8-22 antagonism, at 10 µM; hits give low values;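 on B-score: peak minus trough fluorescence over baseline after final BAM8-22 challenge near maximal dose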
Sequence (Q96LB2 whole entry, looked up): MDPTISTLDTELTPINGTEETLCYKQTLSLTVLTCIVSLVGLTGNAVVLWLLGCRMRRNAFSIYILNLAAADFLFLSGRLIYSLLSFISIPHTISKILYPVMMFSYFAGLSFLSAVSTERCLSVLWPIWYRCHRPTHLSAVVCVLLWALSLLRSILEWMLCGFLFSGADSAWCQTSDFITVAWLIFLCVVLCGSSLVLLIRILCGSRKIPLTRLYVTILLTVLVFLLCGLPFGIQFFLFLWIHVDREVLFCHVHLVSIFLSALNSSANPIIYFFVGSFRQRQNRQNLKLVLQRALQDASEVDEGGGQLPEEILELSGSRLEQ

| SMILES | B-score |
| --- | --- |
| Cc1ccc(S(=O)(=O)N2CCN(C(=O)COC(=O)c3c(C)cc(C)cc3C)CC2)c(C)c1 | inactive |
| Nc1nc(NCC2CCCO2)nc(Nc2ccccc2F)c1[N+](=O)[O-] (centres undefined) | inactive |
| COc1cc2c(cc1OC)C(C(C)C)=NC(C)(C)C2 | inactive |
| CCOC(=O)c1ccc2[nH]c3c(c2c1)CCCC3NC=O (centres undefined) | inactive |
| O=C(CNC(=O)C12CC3CC(CC(C3)C1)C2)OCC(=O)N1CCCCC1 | inactive |
| Fc1ccccc1OCCCCn1cncn1 | inactive |
| Cn1c(NC(=O)c2ccco2)c(-c2ccccc2Cl)c(=O)c2ccccc21 | inactive |
| COc1ccc2c(c1)[C@H]1[C@H](CO2)[C@H](c2ccccc2)[C@]2(C)C(=O)Nc3cc(F)c(F)cc3C(=O)N12 | inactive |
| CCN(CC)CCNCC(=O)Nc1ccc(Oc2ccccc2)cc1 | inactive |
| Cc1cccc(OCC(O)Cn2c(N3CCCCC3)nc3c2c(=O)[nH]c(=O)n3C)c1 (centres undefined) | inactive |
| CCOc1ccc(-n2cnc3c(=O)[nH]c(N)nc32)cc1 | inactive |
| CCOC(=O)c1ccc(COC(=O)CCc2nc(-c3ccccc3)c(-c3ccccc3)o2)cc1 | inactive |
| CCC(C)(C)NC(=O)CN(C(=O)CCC(=O)Nc1nccs1)c1ccc2c(c1)OCO2 | inactive |
| CCc1ccc(Nc2n[n+](-c3ccccc3)c(-c3cccc(Cl)c3Cl)s2)cc1 | inactive |
| COc1cc(N)c(Cl)cc1C(=O)OCC(=O)c1ccc2c(c1)NC(=O)CO2 | inactive |
| CCOc1ccc(NC(=O)Nc2ccc(N(C)C(C)=O)cc2)cc1 | inactive |
| COCC(C)NC(=O)c1ccc(Cl)c(Cl)c1 (centres undefined) | -8.76 (active) |
| O=C(CN(C(=O)c1csnn1)c1cccc(F)c1)NCc1ccc(F)cc1 | inactive |
| CC(NCc1cccs1)C(=O)Nc1cc(Cl)cc(Cl)c1 (centres undefined) | inactive |
| Cc1ccc(S(=O)(=O)NNC(=O)/C=C/c2cccc(F)c2)cc1 | inactive |
| Cn1nccc1C(=O)NC1CCCc2c1cnn2-c1ccc(F)cc1F (centres undefined) | inactive |
| CCN(CC)c1ccc(NC(=O)c2ccc(=O)[nH]c2)cc1S(=O)(=O)Nc1ccc(OC)cc1 | -4.78 (active) |
| O=[N+]([O-])c1ccc2c(c1)C(N1CCOCC1)/C(=C/C1(O)CCCCC1)O2 (centres undefined) | inactive |
| Cn1cccc1Cc1nnc(SCC(=O)NCc2ccc3c(c2)OCO3)n1CCc1ccccc1 | inactive |
| Cn1cccc1C(=O)NNC(=O)COc1ccc(Br)cc1 | -5.34 (active) |
| Cc1nn(-c2ccccc2)c2c1C(c1ccc(F)cc1)C(C#N)=C(N)O2 (centres undefined) | -13.4 (active) |
| O=C1CC(c2c(F)cccc2Cl)C(n2cncn2)C(O)=C1C1NCCc2ccccc21 (centres undefined) | inactive |
| Cc1nnc(CN(C)Cc2cn[nH]c2-c2ccc(-c3ccccc3)cc2)o1 | inactive |
| CCOC(=O)c1cn(Cc2cccc(C)c2)nn1 | -5.74 (active) |
